HSF1 inhib = HSF1 inhibition. activity change, negative = inhibition, % at 7.5 µM (by protocol). NIH3T3-HGL HSE-luciferase, MG132-induced, luminescence 8 h; stronger effect = lower value. 0.77% of 300,000 active;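 active means more than half of replicate wells show activity change below -50%, luminescence cut by over half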;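 further: luciferase reports HSF-1 transcriptional activity via heat shock element; 0% = median of DMSO wells and -100% = zero luminescence signal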
LGR2 antag = Drosophila LGR2 receptor signaling inhibition; inhibition, % at 9.99 µM; 0.35% of 380,000 active; HEK293 LGR2, CRE-luciferase, bursicon-stimulated, 4 h;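 active means drop in luminescence signal, shown as inhibition above about 50% in the replicate tests, limit read from the data, passing the limit was not always enough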;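 further: agonist challenge used bursicon conditioned medium at about half maximal strength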
TROY NFkB inh = blocks TROY-dependent signaling in reporter cells; 0.98% of 360,000 active; AID 1347056; inhibition, % at 10 µM; Q293 LMP1-TROYcd NF-kB luciferase reporter, 4 h;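 active means compounds whose plate-normalised and pattern-corrected inhibition of the luciferase reporter signal at the single screening dose is 50% or more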
TWEAK-Fn14 inh = inhibitors of TWEAK-Fn14 interaction signaling; inhibition, % at 10 µM; AID 1159606; TWEAK-stimulated Fn14 reporter cells, luciferase luminescence, 8 h; 2% of 360,000 active; in the data active means inhibition above about 50%
LMP1 NFkB inh = reduces LMP1-driven NF-kappaB luciferase signal | LMP1-induced NF-kappaB luciferase reporter cells, luminescence | inhibition, % at 12.5 µM | 0.69% of 350,000 active; in the data active means inhibition above about 41%;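 further: 0% = neutral control wells and 100% = reference inhibitor control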
HSF-1 act = increases HSF-1 driven luciferase reporter signal | NIH3T3-HGL HSF-1 luciferase reporter, MG132, 8 h; 100% = twice DMSO control signal | activation, % at 9 µM | 1.7% of 300,000 active | AID 504408;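 active means mean replicate activation of at least 50% with a set share of replicates each reaching 50%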;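 further: 0% = median of the neutral control wells and 100% = twice that signal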
An asterisk follows results filed as active; . = no result shown; ! = not confirmed by another sample. Most compounds without a hit are left out; they make up all but 3.6% or so of the library.

SMILES	HSF1 inhib	LGR2 antag	TROY NFkB inh	TWEAK-Fn14 inh	LMP1 NFkB inh	HSF-1 act
O=C(c1ccncc1)N1C[C@H]2[C@@H](c3ccccc31)[C@@H](CO)N2C(=O)c1ccncc1	.	3.2	.	.	.	.
CO[C@H]1CN(C)C(=O)c2ccc(NC(=O)Nc3ccccc3Cl)cc2OC[C@@H](C)NC[C@@H]1C	.	-2.6	.	.	.	.
CC(=O)N1CCN(Cc2nc(C(c3ccccc3)c3ccccc3)no2)CC1	3.4	9.7	8.3	-15.0	-3.1	-8.4
COCC(=O)N1CCCCN2[C@H](CO)[C@@H](c3ccc(C#Cc4ccccc4)cc3)[C@@H]2C1	.	0.1	.	.	.	.
C[C@@H]1CN([C@H](C)CO)S(=O)(=O)c2ccc(/C=C/c3ccccc3)cc2O[C@H]1CN(C)C(=O)c1ccncc1	.	-19.1	.	.	.	.
CO[C@@H](CN(C)C(=O)c1ccc2c(c1)OCO2)[C@H](C)CN([C@@H](C)CO)S(=O)(=O)c1ccc(F)cc1	.	7.4	.	.	.	.
CCn1c(O)c(C2=c3ccccc3=NC2=O)c2cc(Br)ccc21	197.6	16.2	.	.	.	208.7*
COCC(=O)N1C[C@H](C)[C@H](OC)CN(C)C(=O)c2cc(NC(=O)c3cc(C)on3)ccc2OC[C@@H]1C	.	0.9	.	.	.	.
COc1cccc(NC(=O)N2CCCC2C(=O)NCC(C)C)c1 (configuration not stated)	-7.8	.	11.5	-3.5	4.0	-12.4
COc1ccc(OC)c(-c2nnc3n2N=C(c2ccc(OC)c(OC4CCCC4)c2)CS3)c1	.	.	46.5	13.0	48.3*	.
COc1ccccc1C(=O)Nc1c[nH]c(=O)[nH]c1=O	1.7	5.0	-10.3	3.4	52.5*	13.1
CC12CCC3C(CCC4N(CCO)CCC34C)C1CCC2O (configuration not stated)	-0.1	7.1	-7.0	94.3*	7.9	11.2
O=C(Nc1ccc(NC(=O)c2ccco2)c(Cl)c1)c1ccc2c(c1)OCCO2	7.2	-46.2	-29.9	-18.4	-4.6	8.9
CSc1cccc(NC(=S)N2CCC(N(C)C3CCCC3)CC2)c1	-72.6*	-5.5	-5.9	-10.1	-2.7	-78.7
C[C@@H]1CN([C@H](C)CO)C(=O)c2cc(NS(=O)(=O)c3cccs3)ccc2O[C@@H]1CN(C)C	.	-3.9	.	.	.	.
CC=Cc1ccc2n(c1=O)C[C@@H]1[C@@H](CO)[C@H](C(=O)N3CCc4ccccc4C3)N(C)[C@H]21 (mixture of isomers)	.	-9.6	.	.	.	.
O=C1C=C(Nc2ccc(Cl)cc2)CC(c2ccco2)C1 (configuration not stated)	5.9	.	.	55.9*	-10.5	10.2
COc1ccc(CCNc2oc(-c3ccco3)nc2C#N)cc1	4.1	-1.1	-26.9	13.2	-5.8	16.2
O=C(NN=Cc1c(O)ccc2ccccc12)c1ccc2c(c1)OCO2	.	-15.6	5.7	-13.5	74.2*	.
COc1ccc2c3c(n(C)c2c1)[C@H](CO)N(Cc1ccncc1)CC31CCN(C(=O)Cc2ccncc2)CC1	.	-4.5	.	.	.	.
COc1ccc(S(=O)(=O)N(C)C[C@H]2OCCCC[C@H](C)Oc3ccc(NS(=O)(=O)c4ccc(Cl)cc4)cc3C(=O)N([C@H](C)CO)C[C@H]2C)cc1	.	-3.6	.	.	.	.
Cc1[nH]n(-c2ccccc2)c(=S)c1C=Nc1cccc([N+](=O)[O-])c1	-59.5*	.	1.7	2.7	4.5	-66.8
COc1ccc2c3c(n(C)c2c1)[C@H](CO)N(C(=O)NC1CCCC1)CC31CN(C(C)=O)C1	.	-11.0	.	.	.	.
CCCN(C)C[C@H]1OCCCC[C@@H](C)Oc2ccc(NC(=O)CCC(F)(F)F)cc2C(=O)N([C@@H](C)CO)C[C@H]1C	.	-4.5	.	.	.	.
CC(=O)Nc1cccc(C(=O)OCC(=O)c2ccccc2Cl)c1	39.4	32.8	21.7	40.1	-16.4	84.8*
SMILES	HSF1 inhib	LGR2 antag	TROY NFkB inh	TWEAK-Fn14 inh	LMP1 NFkB inh	HSF-1 act
Cc1nc(N2CCC(C)CC2)c2c(C)c(C(=O)Nc3cccc(C(F)(F)F)c3)sc2n1	20.2	15.7	9.8	8.7	1.3	59.2*
C[C@H](CO)N1C[C@H](C)[C@@H](CN(C)S(=O)(=O)c2cccs2)Oc2ccc(NC(=O)Nc3ccc(C(F)(F)F)cc3)cc2C1=O	.	6.0	30.7	60.2*	-4.5	.
COc1cccc(CNC(=O)COC(=O)c2nc(Cl)c(Cl)c(Cl)c2Cl)c1	.	7.0	38.7	93.7*	-6.8	.
Cc1cc(/C=C2\SC(=S)N(C)C2=O)c(C)n1-c1ccccc1O	-38.3	-32.5	60.7*	96.5*	-0.4	-46.8
Cc1ccsc1/C=C1\SC(N)=NC1=O	2.7	.	-55.5	-34.3	50.0*	23.0
C[C@@H]1CN([C@H](C)CO)C(=O)c2cc(NC(=O)CCC(F)(F)F)ccc2O[C@@H]1CN(C)Cc1ccc(C(=O)O)cc1	.	-8.4	.	.	.	.
CC1CC(C)C(=O)C(C(CC2CC(=O)NC(=O)C2)OC(=O)CC(=O)c2ccccc2)C1 (configuration not stated)	.	82.5*	39.9	51.3*	52.2*	.
CCC(C)(NC(=O)c1ccc2c(c1)OCO2)C(=O)NC1CCCCC1 (configuration not stated)	-7.0	-11.2	6.9	51.1*	1.1	-4.8
COc1ccc2cc(/C=C/C(=O)N3CCN(CC(=O)N4CCCCCC4)CC3)ccc2c1	22.4	.	-6.8	-16.8	33.5	61.4*
O=C(CN1C(=O)CCC1=O)Nc1nc(-c2nc3ccccc3s2)cs1	33.2	-54.4	-6.1	82.8*	-1.6	45.5
CCN1CCN(Cc2ccc(NC(=O)c3ccc(C)c(NC(=O)C(=O)c4c[nH]c5ccccc45)c3)cc2C(F)(F)F)CC1	-41.3	18.8	-23.8	-92.9	43.5*!	-51.6
COc1ccccc1NC(=O)c1cc2cc(Br)ccc2cc1O	6.2	45.1	38.4	67.4*	-0.6	12.2
O=[N+]([O-])c1ccc(CSc2nnc(SCc3ccc(Cl)cc3)s2)cc1	27.3	-14.4	8.8	-23.6	-1.7	55.7*
Cc1cnc(CN2CCc3c([nH]c4ccccc34)C2C2CCCCC2)[nH]1 (configuration not stated)	6.0	9.6	1.6	-15.9	14.4	2.0
Cc1ccc(-c2csc3ncnc(SCC(=O)c4ccc5c(c4)OCCO5)c23)cc1	-0.1	.	-1.7	32.9	-4.0	-4.4
CCS(=O)(=O)N1CCN(c2ccc(C(=O)NC34CC5CC(CC(C5)C3)C4)cc2[N+](=O)[O-])CC1	-1.5	-17.0	16.7	16.7	11.0	4.1
Cc1noc(C)c1NC(=O)Nc1ccc2c(c1)C(=O)N([C@@H](C)CO)C[C@H](C)[C@@H](CN(C)S(=O)(=O)c1cn(C)cn1)O2	.	11.3	.	.	.	.
OCC1OC(n2cnc3c(NCc4ccccc4O)ncnc32)C(O)C1O (configuration not stated)	.	18.2	17.3	59.4*	37.6	.
CCCNC(=O)N[C@@H]1CC[C@@H](CCNS(=O)(=O)c2cccc(F)c2)O[C@@H]1CO	.	6.4	.	.	.	.
C[C@H]1CN([C@@H](C)CO)C(=O)c2cc(C#Cc3ccncc3)cnc2O[C@H]1CN(C)Cc1ccncc1	.	-22.8	.	.	.	.
COc1cccc(-c2nc3ccccc3s2)c1O	39.3	52.9*	19.6	48.5	-10.5	90.4*
Cc1ccc2oc(C(=O)N3CCN(c4cccc(C)n4)CC3)c(C)c2c1	21.9	-13.9	-32.7	69.3*	-14.7	10.2
C[C@H]1CN([C@@H](C)CO)C(=O)Cc2cc(NS(=O)(=O)c3cccs3)ccc2O[C@H]1CN(C)CC1CC1	.	-6.0	.	.	.	.

Assay outcomes from PubChem BioAssay.
